From PMC7862700, “An all-to-all approach to the identification of sequence-specific readers for epigenetic DNA modifications on cytosine”

Tests used:
Test in all cases: DAPPL (digital affinity profiling via proximity ligation, sequencing); 10 mM Tris-HCl pH 7.5, 50 mM NaCl, 1 mM DTT, 4% glycerol, room temperature, 30 min; GST-TFs on glutathione beads, 16-mer random dsDNA library, 0.1% formaldehyde crosslink after washing; high values mean tight binding
FEV = target: T1, FEV (Homo sapiens, UniProt Q99581 1-238); details: protein: recombinant; tags: N-terminal GST; dsDNA, one strand shown
T1 sequence: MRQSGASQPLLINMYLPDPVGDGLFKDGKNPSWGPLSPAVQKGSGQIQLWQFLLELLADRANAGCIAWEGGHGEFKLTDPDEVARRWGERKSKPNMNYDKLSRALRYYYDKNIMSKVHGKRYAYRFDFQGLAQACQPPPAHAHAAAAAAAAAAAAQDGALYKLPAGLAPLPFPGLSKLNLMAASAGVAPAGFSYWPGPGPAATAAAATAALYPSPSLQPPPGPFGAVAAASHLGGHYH
Summary of the method: (§1)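 Binding signal is given per hexamer as its read frequency for a factor divided by its frequency in the tag-only sample. GST-fused human transcription factors were expressed in yeast, captured on glutathione beads, barcoded with DNA and pooled with that sample, then incubated with 200 nmole of a 16-mer random double-stranded DNA library in Tris/NaCl/DTT/glycerol buffer for 30 min at room temperature. The pools were then washed, crosslinked, proximity-ligated, amplified by PCR and sequenced on an Illumina NextSeq500.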

ETV5 = ETV5 (Homo sapiens, UniProt P41161 1-510); details: protein: recombinant; tags: N-terminal GST; dsDNA, one strand shown
Summary of the method: as §1

HSF1 = HSF1 (Homo sapiens, UniProt Q00613 1-529); details: protein: recombinant; tags: N-terminal GST; chain copies: 3; dsDNA, one strand shown
Summary of the method: as §1

SPIC = target: T2, SPIC (Homo sapiens, UniProt Q8N5J4 1-248); details: protein: recombinant; tags: N-terminal GST; dsDNA, one strand shown
T2 sequence: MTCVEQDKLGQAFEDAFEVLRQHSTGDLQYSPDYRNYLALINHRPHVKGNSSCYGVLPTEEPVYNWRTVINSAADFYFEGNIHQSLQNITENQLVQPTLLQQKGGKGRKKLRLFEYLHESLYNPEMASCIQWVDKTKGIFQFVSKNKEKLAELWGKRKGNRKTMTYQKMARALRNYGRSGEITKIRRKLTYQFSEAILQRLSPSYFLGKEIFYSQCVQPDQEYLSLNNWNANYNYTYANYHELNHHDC
Summary of the method: as §1

ELF4 = ELF4 (Homo sapiens, UniProt Q99607 1-663); details: protein: recombinant; tags: N-terminal GST; dsDNA, one strand shown
Summary of the method: as §1

ELK4 = target: T3, ELK4 (Homo sapiens, UniProt P28324-2 1-405); details: protein: recombinant; tags: N-terminal GST; dsDNA, one strand shown
T3 sequence: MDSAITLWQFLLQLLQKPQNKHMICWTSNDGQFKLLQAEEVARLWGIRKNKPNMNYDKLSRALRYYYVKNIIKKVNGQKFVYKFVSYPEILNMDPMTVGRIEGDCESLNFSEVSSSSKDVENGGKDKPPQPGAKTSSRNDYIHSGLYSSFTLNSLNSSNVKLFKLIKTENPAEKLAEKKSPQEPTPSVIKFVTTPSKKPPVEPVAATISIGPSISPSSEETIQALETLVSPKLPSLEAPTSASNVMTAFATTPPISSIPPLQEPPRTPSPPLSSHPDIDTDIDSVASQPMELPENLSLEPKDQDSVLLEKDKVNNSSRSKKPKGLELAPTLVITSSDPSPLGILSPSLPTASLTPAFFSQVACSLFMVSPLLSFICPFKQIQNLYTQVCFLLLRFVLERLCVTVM
Summary of the method: as §1

ETV2 = target: T4, ETV2 (Homo sapiens, UniProt O00321 1-342); details: protein: recombinant; tags: N-terminal GST; dsDNA, one strand shown
T4 sequence: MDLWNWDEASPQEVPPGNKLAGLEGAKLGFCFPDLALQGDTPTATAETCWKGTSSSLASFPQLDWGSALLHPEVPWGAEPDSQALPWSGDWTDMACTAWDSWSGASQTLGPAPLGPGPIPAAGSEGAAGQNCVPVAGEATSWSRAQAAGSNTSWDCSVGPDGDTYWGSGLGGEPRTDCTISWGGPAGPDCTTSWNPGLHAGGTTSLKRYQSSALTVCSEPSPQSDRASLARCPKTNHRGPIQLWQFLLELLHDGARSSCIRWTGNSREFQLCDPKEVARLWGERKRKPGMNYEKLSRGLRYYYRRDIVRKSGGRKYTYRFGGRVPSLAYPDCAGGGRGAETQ
Summary of the method: as §1

ELF3 = target: T5, ELF3 (Homo sapiens, UniProt P78545 1-371); details: protein: recombinant; tags: N-terminal GST; dsDNA, one strand shown
T5 sequence: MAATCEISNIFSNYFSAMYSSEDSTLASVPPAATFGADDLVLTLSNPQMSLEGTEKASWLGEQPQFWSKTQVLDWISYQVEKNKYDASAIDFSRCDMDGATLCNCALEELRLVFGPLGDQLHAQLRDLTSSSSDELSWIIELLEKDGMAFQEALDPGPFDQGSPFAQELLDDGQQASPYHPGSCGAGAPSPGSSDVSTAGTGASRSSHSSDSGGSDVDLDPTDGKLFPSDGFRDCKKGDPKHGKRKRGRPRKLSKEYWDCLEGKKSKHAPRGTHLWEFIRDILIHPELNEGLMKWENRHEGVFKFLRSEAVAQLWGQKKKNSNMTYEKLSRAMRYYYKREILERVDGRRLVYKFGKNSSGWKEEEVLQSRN
Summary of the method: as §1

CRX = CRX (Homo sapiens, UniProt O43186 1-299); details: protein: recombinant; tags: N-terminal GST; dsDNA, one strand shown
Summary of the method: as §1

ETV1 = ETV1 (Homo sapiens, UniProt P50549 1-477); details: protein: recombinant; tags: N-terminal GST; dsDNA, one strand shown
Summary of the method: as §1

ETV1, sequence (P50549 whole entry): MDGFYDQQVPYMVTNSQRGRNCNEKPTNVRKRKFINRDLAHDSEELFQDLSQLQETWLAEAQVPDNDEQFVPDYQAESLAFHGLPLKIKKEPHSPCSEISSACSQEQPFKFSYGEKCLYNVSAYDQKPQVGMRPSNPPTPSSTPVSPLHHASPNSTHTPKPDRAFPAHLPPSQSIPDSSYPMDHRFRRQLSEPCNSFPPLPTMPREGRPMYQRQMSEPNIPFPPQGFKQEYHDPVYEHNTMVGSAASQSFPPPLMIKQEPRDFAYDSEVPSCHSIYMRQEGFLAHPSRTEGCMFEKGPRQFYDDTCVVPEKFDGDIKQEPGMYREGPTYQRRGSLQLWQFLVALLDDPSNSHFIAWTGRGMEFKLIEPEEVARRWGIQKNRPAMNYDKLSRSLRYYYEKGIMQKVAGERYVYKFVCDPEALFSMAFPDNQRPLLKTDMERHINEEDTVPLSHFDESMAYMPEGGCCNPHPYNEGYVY
ELF4, sequence (Q99607 whole entry): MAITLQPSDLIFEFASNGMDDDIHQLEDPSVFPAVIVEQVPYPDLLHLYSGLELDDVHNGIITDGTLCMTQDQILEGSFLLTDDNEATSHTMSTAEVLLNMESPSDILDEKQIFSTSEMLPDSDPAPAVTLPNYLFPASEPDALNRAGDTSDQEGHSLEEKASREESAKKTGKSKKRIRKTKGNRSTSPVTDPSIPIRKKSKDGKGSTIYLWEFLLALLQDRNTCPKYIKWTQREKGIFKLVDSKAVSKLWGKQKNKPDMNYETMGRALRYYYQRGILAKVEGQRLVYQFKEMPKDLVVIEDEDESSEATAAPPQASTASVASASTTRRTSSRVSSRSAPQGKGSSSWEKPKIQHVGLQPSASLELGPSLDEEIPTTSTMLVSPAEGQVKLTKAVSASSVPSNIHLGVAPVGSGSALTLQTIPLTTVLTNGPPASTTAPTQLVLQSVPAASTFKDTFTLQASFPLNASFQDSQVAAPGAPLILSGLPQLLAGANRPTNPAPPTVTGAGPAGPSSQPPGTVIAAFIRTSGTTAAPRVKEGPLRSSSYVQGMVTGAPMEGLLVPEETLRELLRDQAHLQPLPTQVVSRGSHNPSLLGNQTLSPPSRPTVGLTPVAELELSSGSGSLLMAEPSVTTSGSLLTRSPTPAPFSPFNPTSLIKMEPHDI
CRX, sequence (O43186 whole entry): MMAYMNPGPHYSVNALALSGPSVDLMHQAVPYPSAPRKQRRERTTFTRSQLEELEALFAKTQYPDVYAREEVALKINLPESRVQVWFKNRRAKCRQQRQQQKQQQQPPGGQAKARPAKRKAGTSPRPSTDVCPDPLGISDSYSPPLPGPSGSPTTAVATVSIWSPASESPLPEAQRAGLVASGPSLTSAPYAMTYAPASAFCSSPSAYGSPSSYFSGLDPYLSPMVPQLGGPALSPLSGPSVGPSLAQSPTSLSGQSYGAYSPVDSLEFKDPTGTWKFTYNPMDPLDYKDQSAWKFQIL
ETV5, sequence (P41161 whole entry): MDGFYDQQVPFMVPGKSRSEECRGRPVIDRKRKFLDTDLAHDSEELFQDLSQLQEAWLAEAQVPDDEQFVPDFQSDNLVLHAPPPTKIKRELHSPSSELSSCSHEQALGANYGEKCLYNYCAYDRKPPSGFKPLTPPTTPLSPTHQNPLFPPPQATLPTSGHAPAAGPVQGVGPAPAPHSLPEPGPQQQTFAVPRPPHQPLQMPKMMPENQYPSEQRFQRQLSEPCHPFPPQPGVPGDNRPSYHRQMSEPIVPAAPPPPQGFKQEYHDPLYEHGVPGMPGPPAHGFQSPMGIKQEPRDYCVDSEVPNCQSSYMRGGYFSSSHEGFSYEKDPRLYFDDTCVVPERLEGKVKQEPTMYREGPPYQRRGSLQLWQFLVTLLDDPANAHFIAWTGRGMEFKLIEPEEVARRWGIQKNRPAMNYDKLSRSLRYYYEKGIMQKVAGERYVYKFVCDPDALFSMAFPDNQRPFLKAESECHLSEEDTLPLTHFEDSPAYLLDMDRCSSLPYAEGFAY
HSF1, sequence (Q00613 whole entry): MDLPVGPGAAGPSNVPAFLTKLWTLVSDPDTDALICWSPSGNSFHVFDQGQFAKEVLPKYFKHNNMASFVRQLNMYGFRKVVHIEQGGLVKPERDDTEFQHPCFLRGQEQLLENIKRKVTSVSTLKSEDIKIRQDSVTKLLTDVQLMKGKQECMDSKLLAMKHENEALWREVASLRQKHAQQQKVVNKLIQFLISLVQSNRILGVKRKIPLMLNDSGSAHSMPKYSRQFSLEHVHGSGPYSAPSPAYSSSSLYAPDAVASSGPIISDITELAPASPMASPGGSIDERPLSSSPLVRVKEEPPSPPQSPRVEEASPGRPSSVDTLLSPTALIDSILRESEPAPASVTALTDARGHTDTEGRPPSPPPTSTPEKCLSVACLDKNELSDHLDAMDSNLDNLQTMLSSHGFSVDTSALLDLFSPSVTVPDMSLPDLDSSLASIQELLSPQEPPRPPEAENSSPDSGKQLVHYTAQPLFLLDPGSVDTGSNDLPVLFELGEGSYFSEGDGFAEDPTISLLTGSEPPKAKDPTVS

## TATGTT
FEV
  binding signal: 1.17 fold enrichment (6-mer frequency, TF over GST control)
ETV5
  binding signal: 1.15 fold enrichment (6-mer frequency, TF over GST control)
HSF1
  binding signal: 1.21 fold enrichment (6-mer frequency, TF over GST control)
SPIC
  binding signal: 1.06 fold enrichment (6-mer frequency, TF over GST control)
ELF4
  binding signal: 1.2 fold enrichment (6-mer frequency, TF over GST control)
ELK4
  binding signal: 1.29 fold enrichment (6-mer frequency, TF over GST control)
ETV2
  binding signal: 1.08 fold enrichment (6-mer frequency, TF over GST control)
ELF3
  binding signal: 1.1 fold enrichment (6-mer frequency, TF over GST control)
CRX
  binding signal: 1.26 fold enrichment (6-mer frequency, TF over GST control)
ETV1
  binding signal: 1.1 fold enrichment (6-mer frequency, TF over GST control)
